Results as given in PubChem BioAssay AID485346 (Sanford-Burnham Center for Chemical Genomics, 2010).
Among all 330,000 compounds or so, about 10,000 (3%) were called active. Shown is part of a subset that was picked to be rich in actives. A number with no mark means an inactive call.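 The calls were made as follows: active = inhibition of at least 50% at 8 µM in the primary screen; inactive = the rest.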

target: Protein Mdm4 (Homo sapiens) + E3 ubiquitin-protein ligase Mdm2 (Homo sapiens) (UniProt O15151+Q00987); assay: inhibitors of human Mdm2-MdmX association, primary screen, cell-based, luminescence, split luciferase, SaOS-2, uHTS (AID 485346); conditions: SaOS-2 split-luciferase Mdm2/MdmX complementation, at 8 µM, active compounds read high
Sequence (O15151 whole entry, looked up): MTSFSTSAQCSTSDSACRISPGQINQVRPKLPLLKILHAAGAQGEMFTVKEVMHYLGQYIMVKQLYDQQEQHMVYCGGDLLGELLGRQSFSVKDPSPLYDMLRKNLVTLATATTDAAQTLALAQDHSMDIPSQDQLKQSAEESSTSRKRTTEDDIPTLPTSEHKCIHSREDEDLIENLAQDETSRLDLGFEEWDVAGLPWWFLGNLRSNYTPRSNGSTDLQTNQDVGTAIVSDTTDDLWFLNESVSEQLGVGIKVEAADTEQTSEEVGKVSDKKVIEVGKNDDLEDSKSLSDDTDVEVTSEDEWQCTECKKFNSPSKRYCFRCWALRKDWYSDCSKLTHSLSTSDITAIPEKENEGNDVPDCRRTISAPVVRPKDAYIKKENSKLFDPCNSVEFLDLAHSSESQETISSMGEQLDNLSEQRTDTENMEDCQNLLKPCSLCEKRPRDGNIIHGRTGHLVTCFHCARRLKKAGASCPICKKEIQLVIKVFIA
Sequence (Q00987 whole entry, looked up): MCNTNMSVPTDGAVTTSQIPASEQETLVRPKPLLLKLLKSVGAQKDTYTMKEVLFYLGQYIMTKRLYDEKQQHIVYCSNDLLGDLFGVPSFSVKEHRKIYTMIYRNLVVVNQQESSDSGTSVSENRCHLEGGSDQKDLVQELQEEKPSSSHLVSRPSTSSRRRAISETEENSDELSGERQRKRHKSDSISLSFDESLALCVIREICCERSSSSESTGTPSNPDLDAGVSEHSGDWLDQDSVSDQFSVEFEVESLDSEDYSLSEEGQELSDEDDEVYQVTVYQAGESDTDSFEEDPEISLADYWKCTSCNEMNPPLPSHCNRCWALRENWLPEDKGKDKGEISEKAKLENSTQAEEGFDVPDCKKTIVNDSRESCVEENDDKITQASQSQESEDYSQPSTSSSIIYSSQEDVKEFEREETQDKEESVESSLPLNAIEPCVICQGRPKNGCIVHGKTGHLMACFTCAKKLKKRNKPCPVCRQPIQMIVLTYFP

Structure (SMILES)	inhibition
Cc1ccccc1NC(=O)NNC(=O)OC(C)(C)C	20.7%
Cc1cc(C)n(CC(O)COc2ccc(C(C)(C)C)cc2)n1 (stereo not drawn)	0.107%
COc1ccc(CCNC(=O)COC(=O)c2ncc(Cl)c(Cl)c2Cl)cc1OC	8.42%
COC(=O)[C@@H]1C[C@@]2(O)[C@@H](O)[C@@H](O)[C@@H](O)C[C@H]2N1Cc1ccc(C)s1	10.5%
COc1ccc(C)cc1-n1nnnc1SCc1nc2ccccc2c(=O)[nH]1	18.2%
Cc1ccc2c(Cl)c(C(=O)Nc3nn[nH]n3)sc2c1	16.7%
CC(=O)c1c(OCC(=O)N(C)C2CCCCC2)ccc2c(C)cc(=O)oc12	4.3%
O=C(Nc1ccc2ccccc2c1)Nc1ccc2snnc2c1	88.1% (active)
COc1ccc(NC(=O)CCCC2CCCCC2)c(OC)c1	-13.7%
CCOn1c(=O)c(=O)n(O)c2ccccc21	3.67%
O=C(COC(=O)c1ccncc1)Nc1ccc2c(c1)OCO2	-1.34%
Cc1cccc(NC(=O)C(C)SCc2ccccc2)c1 (stereo not drawn)	0.19%
COc1ccc(S(=O)(=O)N2CCOCC2)c(C)c1C	4.93%
Fc1ccc(CNc2nc3ccccc3n3nnnc23)cc1	54% (active)
Cc1ccc2c(c1)N(CCCC(=O)NCc1cccnc1)C(=O)CO2	5.4%
COc1ccc(OC)c(NC(=O)c2sc3nc(C)cc(C)c3c2N)c1	58.3% (active)
Cc1ccc(-n2c(SCC(=O)NCc3ccc4c(c3)OCO4)nnc2-c2cccnc2)c(C)c1	1.7%
CC(C)Cc1ccc(C(C)C(=N)N)cc1 (stereo not drawn)	-18.4%
CCCCNc1c(-c2cccc(Sc3ccc(OC)cc3)c2)nc2ccccn12	78.3% (active)
COc1cccc(-c2cccc(NC(=O)C3CCN(C4CCC4)CC3)c2)c1	-1.08%
CC(C)(C)C(=O)NC(NC(=S)Nc1ccc(S(N)(=O)=O)cc1)C(Cl)(Cl)Cl (stereo not drawn)	18.8%
CC(=O)N1CCc2c(sc(NC(=O)CCS(=O)(=O)c3ccccc3)c2C#N)C1	86.2% (active)
Cc1cc(C(=O)CCl)c(C)n1CC1COc2ccccc2O1 (stereo not drawn)	78.9% (active)
C/C(=N\NC(=O)OC(C)(C)C)c1ccc[nH]1	-29.2%
O=C(NCCN1CCOCC1)c1ccc(/C=C2\Sc3ccccc3N(Cc3ccc(F)cc3)C2=O)cc1	62.4% (active)
Cc1ccc(C(=O)O)cc1N1C(=O)CCCC1=O	-17.1%
Cc1cccc(Nc2nc(NCCO)nc(N3CCCC3)n2)c1	-22.4%

Structure (SMILES)	inhibition
CCOC(=O)Cn1nnnc1C	15.3%
CCN(CCCNC(=O)CCn1c(=O)[nH]c2ccsc2c1=O)c1ccccc1	0.795%
COc1cccc(NC(=O)CCc2nnc3ccc(N4CCC(C)CC4)nn23)c1	6.23%
Cc1cc(C(=O)COc2ccccc2[N+](=O)[O-])c(C)n1-c1cccc(S(=O)(=O)N2CCOCC2)c1	71.1% (active)
CCN(CC)CCN1C(=O)C2C(C(=O)Nc3ccc(Br)cc3)C3C=CC2(O3)C1C(=O)NC1CCCCC1 (stereo not drawn)	-3.95%
CC(NC(=O)c1ccccc1F)c1cccc2ccccc12 (stereo not drawn)	3.89%
O=c1c(/C=N/O)coc2ccc(Cl)cc12	9.78%
CC[C@@]1(C(=O)OC)N[C@H](CN(C)C(C)=O)[C@@H]2C(=O)N(C)C(=O)[C@@H]21	-30.9%
Cc1cccc(C(=O)Nc2ccc(Oc3cnccn3)cc2)c1	-15.7%
Nc1nnn(CC(=O)N/N=C/c2ccccc2)n1	14.3%
O=[N+]([O-])c1ccccc1S(=O)(=O)Nc1cccc2cccnc12	94.5% (active)
Cc1ccc2[nH]c(=O)c(CC(=O)O)c(-c3ccccc3)c2c1	22%
CCOCCCNC(=O)C1(O)c2cc(Br)ccc2NC(=O)N1c1ccc(C)c(C)c1 (stereo not drawn)	18.7%
O=C(OCCN1CCOCC1)C1(c2ccccc2)CCCCC1	-8.86%
CCOc1ccc(/C=N/NC(N)=S)cc1	10.2%
O=C(OCC(=O)N1CCN(C(=O)c2ccco2)CC1)c1c(Cl)cccc1Cl	2.03%
OCC[C@H]1C[C@H](O)[C@@H](O)[C@]2(Cc3ccccc3CO2)O1	-20.7%
O=C(Nc1ccc(N2CCN(C(=O)C3CC3)CC2)cc1)c1cccs1	-10.3%
CSCCC(NS(=O)(=O)c1ccccc1F)C(=O)N1CC=C(c2ccccc2)CC1 (stereo not drawn)	-11.8%
COc1ccccc1N1CCN(C(=O)c2cc(=O)c3cc(C)ccc3o2)CC1	40.1%
CC(C)Cc1nc(Nc2ccc(S(=O)(=O)N3CCCC3)cc2)c2nnn(Cc3ccccc3)c2n1	68.6% (active)
O=C(N1CCCC1)C12CC3CC(C1)CC(C(=O)N1CCCC1)(C3)C2	0.875%
Cc1cc(C)c2c(-c3ccc(F)cc3)c(C#N)c(=O)n(C)c2n1	51.8% (active)
Cc1n[nH]c(=O)nc1N/N=C/c1cccs1	-4.56%
CN(C)CCCNC(=O)/C=C/c1ccc(OCc2c(F)cccc2Cl)cc1	41.4%
CCN(CC(=O)N1CCCC1)S(=O)(=O)c1ccc(F)cc1	-4.05%
